# Results from the supplement of paper PMC12494721.
# Structures can show the parent of a compound that is named as a salt.
# System: Clostridium sporogenes DSM 1664
# Assay: growth (OD595) fold change vs plate DMSO controls (fold change (ratio)); higher = more growth
# Conditions: incubation time: 27 h, anaerobic, 37 °C
# Summary of the method: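 Anaerobic 27 h, 37 °C mGAM 96-well cultures were shaken, then read for absorbance at 595 nm. Values were blank-subtracted and corrected for compound background using 20 µM compound solutions in water. A calibration factor of 5 converted them to OD. Growth is the fold change versus the median of plate DMSO controls. Fold changes above 1.5 were set to NA, and values are the mean of 2 biological replicates.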
row,SMILES,growth
1,CCCCCCCCCCCCCCCCCCCCCC(=O)Nc1ccn([C@@H]2O[C@H](CO)[C@@H](O)[C@@H]2O)c(=O)n1 [Enocitabine] (20 µM),0.978
2,COCC1=C(C(=O)OC(C)OC(=O)OC(C)C)N2C(=O)[C@@H](NC(=O)/C(=N\OC)c3csc(N)n3)[C@H]2SC1 (stereo partly drawn) [Cefpodoxime proxetil] (20 µM),1.05
3,COc1cccc2c1C(=O)c1c(O)c3c(c(O)c1C2=O)C[C@@](O)(C(=O)CO)C[C@@H]3O[C@H]1C[C@H](N)[C@@H](O)[C@H](C)O1 [Epirubicin hydrochloride] (20 µM),0.607
4,CN1CCCN(C(c2ccccc2)c2ccc(Cl)cc2)CC1 (stereo not drawn) [Homochlorcyclizine dihydrochloride] (20 µM),1.12
5,COc1ccc(/C=C/C(=O)Nc2ccccc2C(=O)O)cc1OC [Tranilast] (20 µM),1.04
6,CC(C)Nc1ncccn1 [Isaxonine] (20 µM),1.12
7,CC(=O)N[C@@H](CS)C(=O)O [Acetylcysteine] (20 µM),0.935
8,C=C1C[C@@]23CC[C@H]4[C@@](C)(CCC[C@@]4(C)C(=O)O[C@@H]4O[C@H](CO)[C@@H](O)[C@H](O)[C@H]4O)[C@@H]2CC[C@]1(O[C@@H]1O[C@H](CO)[C@@H](O)[C@H](O)[C@H]1O[C@@H]1O[C@H](CO)[C@@H](O)[C@H](O)[C@H]1O)C3 [Stevioside] (50 µM),0.957
9,Nc1ccc(S(=O)(=O)Nc2nccs2)cc1 [Sulfathiazole] (20 µM),0.969
10,CC(=O)OCC(=O)[C@@]1(O)CC[C@H]2[C@@H]3CCC4=CC(=O)C=C[C@]4(C)[C@@]3(F)[C@@H](O)C[C@@]21C [Isoflupredone acetate] (20 µM),0.985
11,CC(=O)CCCCn1c(=O)c2c(ncn2C)n(C)c1=O [Pentoxifylline] (20 µM),1.01
12,CCN(CC)CCOC(=O)C1(C2CCCCC2)CCCCC1 [Dicyclomine hydrochloride] (20 µM),0.883
13,CC(=O)OCC(=O)[C@@]1(O)[C@H](C)C[C@H]2[C@@H]3CCC4=CC(=O)C=C[C@]4(C)[C@@]3(F)[C@@H](O)C[C@@]21C [Dexamethasone acetate] (20 µM),1.05
14,Cc1nc2n(c(=O)c1CCN1CCC(c3noc4cc(F)ccc34)CC1)CCCC2O (stereo not drawn) [Paliperidone] (20 µM),0.897
15,O=C(Nc1cccc2c(=O)cc(-c3nnn[nH]3)oc12)c1ccc(OCCCCc2ccccc2)cc1 [Pranlukast] (20 µM),1.1
16,CCC(Cc1c(I)cc(I)c(N)c1I)C(=O)O (stereo not drawn) [Iopanoic acid] (20 µM),0.989
17,C/C(=C\C(=O)OCCCCCCCCC(=O)O)C[C@@H]1OC[C@H](C[C@@H]2O[C@H]2[C@@H](C)[C@H](C)O)[C@@H](O)[C@H]1O [Mupirocin] (20 µM),0.909
18,CC(Oc1c(Cl)cccc1Cl)C1=NCCN1 (stereo not drawn) [Lofexidine] (20 µM),1.07
19,CCOc1ccc(NC(=O)CC(C)O)cc1 (stereo not drawn) [Bucetin] (20 µM),0.973
20,CN(C)CCc1c[nH]c2ccc(Cn3cncn3)cc12 [Rizatriptan benzoate] (20 µM),0.987
21,CC(C)OC(=O)C(C(=O)OC(C)C)=C1SC=CS1 [Malotilate] (20 µM),1.09
22,CC1CS(=O)(=O)CCN1/N=C/c1ccc([N+](=O)[O-])o1 (stereo not drawn) [Nifurtimox] (20 µM),1.13
23,CC(=O)OCC(=O)[C@@]12OC3(CCCC3)O[C@@H]1C[C@H]1[C@@H]3CCC4=CC(=O)C=C[C@]4(C)[C@@]3(F)[C@@H](O)C[C@@]12C [Amcinonide] (20 µM),1.12
24,OC[C@H]1O[C@@H](c2ccc(Cl)c(Cc3ccc(O[C@H]4CCOC4)cc3)c2)[C@H](O)[C@@H](O)[C@@H]1O [Empagliflozin] (20 µM),1.04
25,CC(CN(C)C)CN1c2ccccc2Sc2ccccc21 (stereo not drawn) [Trimeprazine tartrate] (20 µM),1.23
26,CCC(=O)O[C@]1(C(=O)SCF)[C@H](C)C[C@H]2[C@@H]3C[C@H](F)C4=CC(=O)C=C[C@]4(C)[C@@]3(F)[C@@H](O)C[C@@]21C [Fluticasone propionate] (20 µM),0.911
27,OC[C@H]1O[C@@H](n2cnc3cncnc32)[C@H](O)[C@@H]1O [Nebularine] (20 µM),0.985
28,C=C1[C@H](CO)[C@@H](O)C[C@@H]1n1cnc2c(=O)[nH]c(N)nc21 [Entecavir] (20 µM),0.907
